TDP1 cell noCPT: qHTS for Inhibitors of human tyrosyl-DNA phosphodiesterase 1 (TDP1): qHTS in cells in absence of CPT | DT40 Tdp1-/- hTDP1 cells, no CPT, ATP luminescence, 48 h | Potency, µM (titrated, usually from 46.2 µM), usual class: inhibitors | 15% of 420,000 active; further: nearly all actives have a fitted effect of over 55% in size
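Readout: luminescence from CellTiter-Glo after 30 min in the dark at RT. Cells: DT40 Tdp1-/- with stable hTDP1, 400/well. Exposure: compounds alone, ≥48 hr, 37 °C.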
TDP1 inh: inhibitors of human tyrosyl-DNA phosphodiesterase TDP1; recombinant TDP1, AlphaScreen DNA substrate cleavage; Potency, µM (highest dose often 130 µM), most hits filed as inhibitors; 0.28% of 350,000 active; further: nearly all actives have a fitted effect of over 40% in size
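Recombinant E. coli-expressed Tdp1 (1 nM) preincubated with compound 15 min at RT, then 5'-biotin/3'-phosphotyrosine-FITC DNA substrate (15 nM) added for 5 min. AlphaScreen beads (10 ug/ml) added, 10 min RT; tyrosine-FITC cleavage read as signal loss.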
KAT2A inh: inhibitors of human GCN5L2 histone acetyltransferase. Potency, µM (series often up to 58.9 µM), usual class: inhibitors. Q92830. GCN5L2 HAT assay, ThioGlo1 CoA-SH fluorescence. 0.21% of 390,000 active. AID 504327
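qHTS, 1536-well. 20nM enzyme, pH 7.5 HEPES/EDTA/Tween-20 buffer; 15 min compound preinc., RT. Start: 75uM H3(1-25), 70uM AcCoA, 50uM ThioGlo1. Read Ex340/Em540 at t=0 (autofluorescence flag) and t=20 min.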
PLK1 PBD block: inhibitors of human PLK1 polo-box domain binding. Plk1 PBD binding of FITC phosphopeptide, fluorescence polarization. Potency, µM, hits mostly inhibitors. 2.8% of 360,000 active; further: series mostly up to about 57 µM; nearly all actives have a fitted effect of over 65% in size
Target sequence (P53350 whole entry, looked up, the tested form may be a part): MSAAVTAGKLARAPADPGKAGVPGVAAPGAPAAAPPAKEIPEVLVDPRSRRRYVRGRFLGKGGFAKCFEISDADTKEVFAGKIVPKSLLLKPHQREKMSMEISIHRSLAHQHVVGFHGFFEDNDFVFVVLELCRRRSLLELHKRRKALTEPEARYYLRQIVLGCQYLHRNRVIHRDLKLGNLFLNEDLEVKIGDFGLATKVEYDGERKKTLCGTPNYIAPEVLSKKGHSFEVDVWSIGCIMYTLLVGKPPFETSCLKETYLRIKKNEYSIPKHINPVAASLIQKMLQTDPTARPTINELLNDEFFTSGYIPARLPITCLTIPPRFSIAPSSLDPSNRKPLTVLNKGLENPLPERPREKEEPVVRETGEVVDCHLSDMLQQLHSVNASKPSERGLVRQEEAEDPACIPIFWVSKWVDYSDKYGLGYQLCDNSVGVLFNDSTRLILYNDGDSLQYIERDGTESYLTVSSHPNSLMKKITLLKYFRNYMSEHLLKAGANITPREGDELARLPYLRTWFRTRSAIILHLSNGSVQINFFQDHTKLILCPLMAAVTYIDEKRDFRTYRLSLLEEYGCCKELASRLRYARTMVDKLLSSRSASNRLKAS
VDR inhibitor: blocks the human vitamin D receptor; VDR-SRC2-3 peptide fluorescence polarization, 2 h; AID 504847; 0.93% of 400,000 active; P11473; Potency, µM, most hits filed as inhibitors
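VDR–SRC2-3 interaction, FP format. Cmpds 23 nl via pintool, brief spin, 2 h ambient incubation.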
TDP1 cell CPT: DT40-hTDP1 cell growth loss with CPT; chicken DT40 Tdp1-/-;hTDP1 cells + 20 nM CPT, ATP luminescence, 48 h; Potency, µM (top dose mostly 46.2 µM), most hits filed as inhibitors; 12% of 420,000 active; further: nearly all actives have a fitted effect of over 55% in size
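Chicken DT40 Tdp1-/- cells complemented with human TDP1, 400 cells/well, exposed to compounds plus 20 nM camptothecin for at least 48 h at 37 C; viability read as ATP content by CellTiter-Glo luminescence.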
Each line names hits and unclear results; the compound was inactive in the other large screens. Compounds with a hit are over-represented: about 18% of the library has one in this group of screens. The call rests on the fitted dose curve; in most records, active means well fitted curve in the direction sought with a large enough effect; inconclusive means small, poorly fitted or top-dose-only effect, or another doubt; inactive means no such curve, though single readings can be large; an effect the other way counts as inactive or inconclusive.

Cc1ccc(-n2ncc3c(N(CC(C)C)CC(C)C)ncnc32)c(C)c1	TDP1 cell noCPT inconclusive, TDP1 cell CPT 21µM (no result: PLK1 PBD block)
COc1ccc(CCNc2oc(COc3ccccc3Cl)nc2C#N)cc1OC	TDP1 cell noCPT inconclusive, TDP1 cell CPT inconclusive
COc1ccc(C=O)cc1COc1ccc2c(c1)OCO2	TDP1 cell noCPT 4.61µM, TDP1 cell CPT 3.66µM
CCN(CC)C(=O)CSc1nc2cc3c(cc2c(=O)n1CCCC(=O)NCCc1ccc(OC)c(OC)c1)OCO3	TDP1 cell noCPT 18µM, TDP1 cell CPT inconclusive
COc1ccc(C2=NOC(C(=O)NCc3ccc(F)cc3)C2)cc1 (stereo unspecified)	TDP1 cell noCPT 2.3µM, TDP1 cell CPT 2.3µM
COC(=O)c1ccc(Cn2c(C)c(C(=O)NCc3cccs3)sc2=O)o1	TDP1 cell noCPT inconclusive, TDP1 cell CPT inconclusive (no result: TDP1 inh, KAT2A inh, VDR inhibitor)
COc1ccc(C(=O)NCC(c2ccco2)N2CCc3ccccc3C2)cc1 (stereo unspecified)	TDP1 cell noCPT inconclusive, TDP1 cell CPT inconclusive
Cc1ccc(NS(=O)(=O)c2cc3c(cc2-c2ccco2)NC(=O)CO3)cc1C	none (no result: TDP1 cell noCPT, KAT2A inh, PLK1 PBD block, VDR inhibitor, TDP1 cell CPT)
CN1c2ccccc2C(=O)N2CCc3c([nH]c4ccccc34)C21 (stereo unspecified)	none (no result: TDP1 cell noCPT, KAT2A inh, PLK1 PBD block, TDP1 cell CPT)
COc1ccc(S(=O)(=O)NNC(=O)c2cc3c4ccccc4n(C)c3s2)cc1	TDP1 cell noCPT 4.1µM, TDP1 cell CPT 2.9µM
CCCCN(CCCC)C(=O)c1cc2c(=O)n3cccc(C)c3nc2s1	TDP1 cell noCPT inconclusive, TDP1 cell CPT inconclusive (no result: PLK1 PBD block)
CC1CN(C(=O)N2CCC(C(=O)NC3CCCCCC3)CC2)c2ccccc2O1 (stereo unspecified)	TDP1 cell noCPT inconclusive, TDP1 cell CPT inconclusive (no result: PLK1 PBD block)
CCOC(=O)c1c(C)n(-c2ccccc2)c2ccc(OC(=O)c3cc(OC)cc(OC)c3)cc12	TDP1 cell noCPT 21µM, TDP1 cell CPT inconclusive (no result: PLK1 PBD block)
O=C(N/N=C/C(Br)=C/c1ccccc1)c1cccs1	TDP1 cell noCPT 18µM, TDP1 cell CPT 16µM
CC(C)(O)C#Cc1ccc(N2C(c3ccsc3)=Cc3ccc(F)cc3C2c2c[nH]c3ccccc23)cc1 (stereo unspecified)	TDP1 cell noCPT 18µM, TDP1 cell CPT inconclusive (no result: TDP1 inh, KAT2A inh, VDR inhibitor)
C=CC[C@@H](CC(=O)N[C@H](CO)Cc1ccccc1)C(=O)N[C@H](C)COC(=O)[C@@H](CC=C)CC(=O)OC(C)(C)C	TDP1 cell noCPT inconclusive, TDP1 cell CPT inconclusive
CCn1c(COc2cccc(C)c2)nnc1SCC(=O)N1CCCC1	none
Cc1cc(NCc2ccccn2)n2nc(C)c(-c3ccccc3)c2n1	TDP1 cell noCPT 0.0461µM, TDP1 cell CPT 0.0517µM
CCn1c(CNC(=O)c2ccc(OC)cc2)nnc1SCC(=O)Nc1ccc(C)cc1	none (no result: PLK1 PBD block)
CCc1ccc(CNC(=O)C2CCN(S(=O)(=O)N3CCCCC3)CC2)cc1	TDP1 cell noCPT 23.1µM, TDP1 cell CPT inconclusive (no result: TDP1 inh, KAT2A inh, VDR inhibitor)
O=C(Cc1ccccc1F)OCC(=O)N1CCc2ccccc21	none
CCOc1cccc(NC(=O)/C(C#N)=C\c2cccnc2)c1	PLK1 PBD block 18.9µM, VDR inhibitor inconclusive
COc1ccc(/C=C(/C(=O)c2cccs2)N2C=CC=CC2=C(C#N)C#N)cc1	TDP1 cell noCPT 1.16µM, PLK1 PBD block 5.97µM, VDR inhibitor inconclusive, TDP1 cell CPT 1.16µM
O=c1cc(-c2ccco2)oc2c1ccc1ccccc12	VDR inhibitor inconclusive
CCOc1cc(/C=N/Nc2ccc(S(=O)(=O)Nc3ccccc3C(=O)O)cc2[N+](=O)[O-])cc(Cl)c1O	PLK1 PBD block 7.5µM (no result: TDP1 inh, KAT2A inh, VDR inhibitor)
CCc1c(C)nc2nncn2c1NCc1ccc(Cl)cc1	TDP1 cell noCPT 4.6µM, TDP1 cell CPT 8.2µM (no result: PLK1 PBD block)
Cc1ccsc1C(=O)N1CCCC(C)(C(=O)O)C1 (stereo unspecified)	none (no result: TDP1 inh, KAT2A inh, VDR inhibitor)
Cc1cc(C)cc(NC(=O)Nc2ccc3nc(N4CCN(C)CC4)cc(C)c3c2)c1	TDP1 cell noCPT 21µM, TDP1 cell CPT 23µM (no result: PLK1 PBD block)
CSc1ccc(CN2CCC(C)(Oc3cnc(Cl)c4ccccc34)C2)cc1 (stereo unspecified)	TDP1 cell noCPT inconclusive, TDP1 cell CPT inconclusive (no result: TDP1 inh, KAT2A inh, VDR inhibitor)
CCN(CC)C(=O)c1nc(-c2cccc3ccccc23)no1	TDP1 cell noCPT 16µM, TDP1 cell CPT inconclusive (no result: TDP1 inh, KAT2A inh, VDR inhibitor)
COc1ccc(C(C)NCCC(c2ccc(OC(C)C)cc2)c2ccccc2OC)cc1 (stereo unspecified)	TDP1 cell noCPT 5.8µM, TDP1 cell CPT 5.8µM (no result: TDP1 inh)
CCCC(c1nnnn1CCOC)N1CCN(c2nc3ccccc3s2)CC1 (stereo unspecified)	TDP1 cell noCPT inconclusive, PLK1 PBD block 5.32µM, VDR inhibitor inconclusive, TDP1 cell CPT inconclusive
CNC(=S)N1N=C(c2ccc(C)cc2)CC1c1ccc(Cl)cc1 (stereo unspecified)	TDP1 cell noCPT 10.3µM, TDP1 cell CPT 13µM
Cc1nnsc1S(=O)c1ccc(Cl)c(Cl)c1 (stereo unspecified)	TDP1 cell noCPT 15µM, TDP1 cell CPT 10µM (no result: TDP1 inh)
CCC(=O)N(NC1=NS(=O)(=O)c2ccccc21)S(=O)(=O)c1ccc(C)cc1	none
COc1ccc(N2CCN(C(c3ccccc3)c3nnnn3Cc3ccccc3)CC2)cc1 (stereo unspecified)	TDP1 cell noCPT 15.8µM, TDP1 cell CPT inconclusive (no result: TDP1 inh, KAT2A inh, PLK1 PBD block)
O=C(Nc1cccc(-c2csc(Nc3cccc(C(F)(F)F)c3)n2)c1)c1cc([N+](=O)[O-])cc(C(F)(F)F)c1	TDP1 cell noCPT 5.8µM, KAT2A inh inconclusive, TDP1 cell CPT 7.3µM
COc1cccc(C2=NOC(C(=O)Nc3cccnc3Cl)C2)c1OC (stereo unspecified)	none
Cc1ccccc1Cn1c(=O)n(CCc2ccccc2)c(=O)c2ccccc21	TDP1 cell noCPT inconclusive, TDP1 cell CPT inconclusive (no result: PLK1 PBD block)
O=C(NC1CCCC1)c1cccc2c1C(=O)c1ccc(Cl)cc1S2(=O)=O	none
CN(C)c1cccc(N(C)C)c1CNC(=O)NC(=O)c1c(F)cccc1F	TDP1 cell noCPT inconclusive, KAT2A inh inconclusive, TDP1 cell CPT inconclusive
O=C(Nc1ccc(F)cc1)C1CCN(c2nc3ccccc3n3cccc23)CC1	TDP1 cell noCPT inconclusive, TDP1 cell CPT inconclusive (no result: PLK1 PBD block)
COc1ccc(C)cc1NC(=O)CN(C)S(=O)(=O)c1ccc2c(c1)CC(C)N2C(C)=O (stereo unspecified)	TDP1 cell noCPT inconclusive, TDP1 cell CPT 23.1µM

Assay outcomes (PubChem BioAssay)
